# Assay results as given in PubChem BioAssay (EPA / NIEHS).
# The source made the active and inactive calls. Rule for the calls: active = hit-call score of the fitted dose curve at least 0.9, where 1 is the maximum; inactive = score below 0.9.
# Assays:
# [1] = read-out: Vascular cell adhesion molecule 1 (VCAM1), VCAM1 (gene 7412); assay: BSK_CASM3C_VCAM1: BioMAP Diversity Plus: CASM3C Assay for Vascular cell adhesion molecule 1 (VCAM1) Biomarker Activity (AID 2283055); settings: primary human coronary artery smooth muscle cells; actives raise or lower the signal;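 note: VCAM-1 protein level quantified by ELISA on the cells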
# [2] = read-out: Collagen III, COL3A1 (gene 1281); assay: BSK_hDFCGF_CollagenIII: BioMAP Diversity Plus: hDFCGF Assay for Collagen III Biomarker Activity (AID 2283056); settings: primary human foreskin fibroblasts; actives raise or lower the signal
# How it was run: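 Human foreskin primary fibroblasts were exposed to test chemicals for 24 h, after which collagen III was quantified by ELISA. Activity was fitted bidirectionally against DMSO as negative control and baseline.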
# [3] = read-out: Epidermal growth factor receptor (EGFR), EGFR (gene 1956); assay: BSK_hDFCGF_EGFR: BioMAP Diversity Plus: hDFCGF Assay for Epidermal growth factor receptor (EGFR) Biomarker Activity (AID 2283057); settings: primary human foreskin fibroblasts; actives raise or lower the signal
# How it was run: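 Cell-based multiplexed assay in primary human foreskin fibroblasts. EGFR is read by ELISA 24 h after treatment and compared with DMSO controls.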
# [4] = read-out: Interleukin-8 (IL8), CXCL8 (gene 3576); assay: BSK_hDFCGF_IL8: BioMAP Diversity Plus: hDFCGF Assay for Interleukin-8 (IL8) Biomarker Activity (AID 2283058); settings: primary human foreskin fibroblasts; actives raise or lower the signal
# How it was run: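 hDFCGF human dermal fibroblasts; 24 h chemical exposure; IL-8 by ELISA; bidirectional curve fit vs DMSO baseline; gain or loss of signal scored.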
# [5] = BSK_hDFCGF_Proliferation: Cell Proliferation Assessment in the BioMAP Diversity Plus: hDFCGF Assay (AID 2283059); settings: primary human foreskin fibroblasts;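 note: curves fitted for both rise and fall of signal versus DMSO baseline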
# How it was run: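 This proliferation readout used SRB total-protein staining of human foreskin fibroblasts […], normalized to DMSO with bidirectional curve fitting.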
# [6] = BSK_hDFCGF_SRB: Viability Assessment in the BioMAP Diversity Plus: hDFCGF Assay (AID 2283061); settings: primary human foreskin fibroblasts;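 note: cells exposed to compound for 24 h before the read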
# How it was run: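 Human foreskin primary fibroblasts were treated with compound and assessed 24 h after dosing. Total protein was measured by sulforhodamine B staining (0.1% SRB after 10% TCA fixation, 560 nm read) as a cytotoxicity marker, with bidirectional fitting against DMSO baseline.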
# [7] = read-out: TIMP metallopeptidase inhibitor 1 (TIMP1), TIMP1 (gene 7076); assay: BSK_hDFCGF_TIMP1: BioMAP Diversity Plus: hDFCGF Assay for TIMP metallopeptidase inhibitor 1 (TIMP1) Biomarker Activity (AID 2283062); settings: primary human foreskin fibroblasts; actives raise or lower the signal
# How it was run: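 Primary human foreskin fibroblasts in the hDFCGF system were dosed with compound for 24 h, then TIMP-1 was measured by ELISA. Activity was fitted bidirectionally relative to DMSO control; parallel SRB staining assessed cytotoxicity.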
# [8] = read-out: Monokine induced gamma interferon (MIG), CXCL9 (gene 4283); assay: BSK_hDFCGF_MIG: BioMAP Diversity Plus: hDFCGF Assay for Monokine induced gamma interferon (MIG) Biomarker Activity (AID 2283063); settings: primary human foreskin fibroblasts; actives raise or lower the signal
# How it was run: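 ELISA read-out of MIG from primary human dermal fibroblasts 24 h post-dosing. Gain or loss of signal fitted bidirectionally, DMSO as baseline.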
# [9] = read-out: Matrix Metallopeptidase 1 (MMP1), MMP1 (gene 4312); assay: BSK_hDFCGF_MMP1: BioMAP Diversity Plus: hDFCGF Assay for Matrix Metallopeptidase 1 (MMP1) Biomarker Activity (AID 2283064); settings: primary human foreskin fibroblasts; actives raise or lower the signal
# How it was run: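 MMP1 levels quantified by ELISA 24 h after dosing human dermal fibroblast cultures, with parallel SRB total-protein staining for overt cytotoxicity. Data fitted in both directions against DMSO baseline.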
# [10] = read-out: Vascular cell adhesion molecule 1 (VCAM1), VCAM1 (gene 7412); assay: BSK_hDFCGF_VCAM1: BioMAP Diversity Plus: hDFCGF Assay for Vascular cell adhesion molecule 1 (VCAM1) Biomarker Activity (AID 2283065); settings: primary human foreskin fibroblasts; actives raise or lower the signal;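 for AC50: VCAM-1 protein level quantified by ELISA after 24 h chemical exposure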
# How it was run: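 Primary human foreskin fibroblasts (hDFCGF system) were dosed with chemical and VCAM-1 was measured by ELISA 24 h later. Bidirectional curve fitting used DMSO as negative control and activity baseline.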
# [11] = read-out: Plasminogen activator inhibitor-1 (PAI1), SERPINE1 (gene 5054); assay: BSK_hDFCGF_PAI1: BioMAP Diversity Plus: hDFCGF Assay for Plasminogen activator inhibitor-1 (PAI1) Biomarker Activity (AID 2283066); settings: primary human foreskin fibroblasts; actives raise or lower the signal
# How it was run: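 Human skin fibroblast cultures receive chemical for 24 h before PAI-1 is measured by ELISA; signal changes are fitted bidirectionally against DMSO-treated wells.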
# [12] = read-out: Intercellular Adhesion Molecule 1 (ICAM1), ICAM1 (gene 3383); assay: BSK_KF3CT_ICAM1: BioMAP Diversity Plus: KF3CT Assay for Intercellular Adhesion Molecule 1 (ICAM1) Biomarker Activity (AID 2283067); settings: primary human keratinocytes with fibroblasts; actives raise or lower the signal
# How it was run: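 Human keratinocyte plus foreskin fibroblast primary co-culture was exposed to chemical for 24 h. ICAM-1 was then quantified by ELISA, and the data were fit bidirectionally against DMSO as the negative control and baseline.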
# [13] = read-out: Interferon-gamma inducible Protein 10 (IP10), CXCL10 (gene 3627); assay: BSK_KF3CT_IP10: BioMAP Diversity Plus: KF3CT Assay for Interferon-gamma inducible Protein 10 (IP10) Biomarker Activity (AID 2283068); settings: primary human keratinocytes with fibroblasts; actives raise or lower the signal
# How it was run: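 Signal is secreted/surface IP-10 by ELISA in a human primary skin co-culture of keratinocytes and foreskin fibroblasts, taken 24 h post-dosing; DMSO served as negative control.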
# [14] = BSK_KF3CT_SRB: Viability Assessment in the BioMAP Diversity Plus: KF3CT Assay (AID 2283069); settings: primary human keratinocytes with fibroblasts
# How it was run: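 Cytotoxicity was gauged by SRB staining (0.1% SRB, 10% TCA fixation, 560 nm) of parallel cultures at 24 h. The cells were primary human skin keratinocytes co-cultured with fibroblasts, and activity was fitted in both directions against DMSO.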
# [15] = read-out: Interleukin-1 alpha (IL1a), IL1A (gene 3552); assay: BSK_KF3CT_IL1a: BioMAP Diversity Plus: KF3CT Assay for Interleukin-1 alpha (IL1a) Biomarker Activity (AID 2283070); settings: primary human keratinocytes with fibroblasts; actives raise or lower the signal
# How it was run: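 IL-1a was detected by ELISA 24 h after chemical treatment of a co-culture of human skin keratinocytes and foreskin fibroblasts. Gain or loss of signal was fitted against the DMSO baseline.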
# [16] = read-out: TIMP metallopeptidase inhibitor 2 (TIMP2), TIMP2 (gene 7077); assay: BSK_KF3CT_TIMP2: BioMAP Diversity Plus: KF3CT Assay for TIMP metallopeptidase inhibitor 2 (TIMP2) Biomarker Activity (AID 2283071); settings: primary human keratinocytes with fibroblasts; actives raise or lower the signal
# How it was run: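 Measurements come from ELISA detection of TIMP-2 at 24 hours in a dosed human keratinocyte and foreskin fibroblast co-culture. DMSO serves as negative control and baseline.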
# [17] = read-out: Transforming growth factor beta 1 (TGFb1), TGFB1 (gene 7040); assay: BSK_KF3CT_TGFb1: BioMAP Diversity Plus: KF3CT Assay for Transforming growth factor beta 1 (TGFb1) Biomarker Activity (AID 2283072); settings: primary human keratinocytes with fibroblasts; actives raise or lower the signal
# How it was run: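 TGF-b1 ELISA on a 24 h dosed co-culture of human keratinocytes and foreskin fibroblasts; cytotoxicity tracked in parallel cultures by SRB staining.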
# [18] = read-out: C-C motif chemokine 2 (Homo sapiens) (UniProt P13500); assay: BSK_KF3CT_MCP1: BioMAP Diversity Plus: KF3CT Assay for Monocyte Chemoattractant Protein 1 (MCP1/CCL2) Biomarker Activity (AID 2283073); settings: primary human keratinocytes with fibroblasts; actives raise or lower the signal
# How it was run: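 Human keratinocyte plus foreskin fibroblast primary co-culture exposed to chemical for 24 h. MCP-1 levels measured by ELISA. Bidirectional curve fitting relative to DMSO negative control as baseline.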
# [19] = read-out: Matrix Metallopeptidase 9 (MMP9), MMP9 (gene 4318); assay: BSK_KF3CT_MMP9: BioMAP Diversity Plus: KF3CT Assay for Matrix Metallopeptidase 9 (MMP9) Biomarker Activity (AID 2283074); settings: primary human keratinocytes with fibroblasts; actives raise or lower the signal
# How it was run: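 MMP-9 quantified by ELISA after 24 h chemical treatment of primary human skin keratinocyte/fibroblast co-cultures; gain or loss fitted against DMSO, with parallel SRB staining (0.1% SRB, 560 nm) for overt cytotoxicity.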
# [20] = read-out: Macrophage colony-stimulating factor (MCSF), CSF1 (gene 1435); assay: BSK_hDFCGF_MCSF: BioMAP Diversity Plus: hDFCGF Assay for Macrophage colony-stimulating factor (MCSF) Biomarker Activity (AID 2283060); settings: primary human foreskin fibroblasts; actives raise or lower the signal
# How it was run: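 Human foreskin primary fibroblasts were treated with test chemical for 24 h, and M-CSF was then measured by ELISA. Data were fitted bidirectionally against DMSO as the negative control and activity baseline.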
compound,measurement,setting,value
C[C@]12CC[C@@H](O)C[C@@H]1CC[C@@H]1[C@@H]2CC[C@]2(C)C(=O)CC[C@@H]12,outcome,[1],inactive
same,outcome,[2],inactive
same,outcome,[3],inactive
same,outcome,[4],inactive
same,outcome,[5],inactive
same,outcome,[6],inactive
same,outcome,[7],inactive
same,outcome,[8],inactive
same,outcome,[9],inactive
same,outcome,[10],inactive
same,outcome,[11],inactive
same,outcome,[12],inactive
same,outcome,[13],inactive
same,outcome,[14],inactive
same,outcome,[15],inactive
same,outcome,[16],inactive
same,outcome,[17],inactive
same,outcome,[18],inactive
same,outcome,[19],inactive
CCCCCCCCCCCCc1cccc(S(=O)(=O)O)c1,outcome,[1],inactive
same,AC50,[2],16.2 µM (active)
same,AC50,[3],11.8 µM (active)
same,AC50,[5],8.86 µM (active)
same,AC50,[20],12.5 µM (active)
same,AC50,[6],18.1 µM (active)
same,AC50,[7],30.1 µM (active)
same,AC50,[9],28.3 µM (active)
same,AC50,[10],12 µM (active)
same,AC50,[11],9.68 µM (active)
same,AC50,[12],28.4 µM (active)
same,AC50,[13],16.5 µM (active)
same,AC50,[14],26.5 µM (active)
same,AC50,[15],33.3 µM (active)
same,AC50,[18],28.7 µM (active)
O=C(Cc1ccccc1)OCCc1ccccc1,outcome,[1],inactive
same,outcome,[2],inactive
same,outcome,[3],inactive
same,outcome,[4],inactive
same,outcome,[5],inactive
same,outcome,[6],inactive
same,outcome,[7],inactive
same,outcome,[8],inactive
same,outcome,[9],inactive
same,outcome,[10],inactive
same,outcome,[11],inactive
same,outcome,[12],inactive
same,outcome,[13],inactive
same,outcome,[14],inactive
same,outcome,[15],inactive
same,outcome,[16],inactive
same,outcome,[18],inactive
O=C(N[C@H]1CN2CCC1CC2)c1ccc2c(c1)OCCO2,outcome,[1],inactive
same,outcome,[2],inactive
same,outcome,[3],inactive
same,outcome,[4],inactive
same,outcome,[5],inactive
same,outcome,[6],inactive
same,outcome,[7],inactive
same,outcome,[9],inactive
same,outcome,[10],inactive
same,outcome,[11],inactive
same,outcome,[12],inactive
same,outcome,[13],inactive
same,outcome,[14],inactive
same,outcome,[15],inactive
same,outcome,[16],inactive
same,outcome,[18],inactive
CCOP(=S)(OCC)SCS(=O)(=O)C(C)(C)C,outcome,[1],inactive
same,outcome,[2],inactive
same,outcome,[3],inactive
same,outcome,[4],inactive
same,outcome,[5],inactive
same,outcome,[6],inactive
same,outcome,[7],inactive
same,outcome,[8],inactive
same,outcome,[9],inactive
same,outcome,[10],inactive
same,outcome,[11],inactive
same,outcome,[12],inactive
same,outcome,[13],inactive
same,outcome,[14],inactive
same,outcome,[15],inactive
same,outcome,[16],inactive
same,outcome,[17],inactive
same,outcome,[18],inactive
O=C(CCl)NCO,outcome,[1],inactive
same,outcome,[2],inactive
same,outcome,[3],inactive
same,outcome,[4],inactive
same,outcome,[5],inactive
same,outcome,[7],inactive
same,outcome,[9],inactive
same,outcome,[10],inactive
same,outcome,[11],inactive
same,outcome,[12],inactive
same,outcome,[13],inactive
same,outcome,[14],inactive
same,outcome,[15],inactive
same,outcome,[16],inactive
same,outcome,[18],inactive
same,outcome,[19],inactive
